A short description of assay [1]: qHTS assay to identify small molecule agonists of the peroxisome proliferator-activated receptor delta (PPARd) signaling pathway - cell viability counter screen (AID 743211). Also: nearly all actives have a fitted effect of over 55% in size. Also: potency is read from the fitted curve at half-maximal effect. In short, it runs like this:
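Tox21 library compounds, delivered in DMSO, were incubated 17 h with PPARd-bla HEK293H cells; cytotoxicity was taken from CellTiter-Glo luminescence read 30 min after reagent addition.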
A general note: In qHTS, concentration-response curves come from the screen itself.

Assay [2] concerns the target Peroxisome proliferator-activated receptor delta (Homo sapiens) (UniProt Q03181). Nature of the assay: qHTS assay to identify small molecule antagonists of the peroxisome proliferator-activated receptor delta (PPARd) signaling pathway (AID 743215; active = well fitted inhibition curve with a large enough effect in the signal ratio in the repeat runs, not every such curve was filed as active; the % refers to the signal ratio;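 also: cells stimulated with agonist L165041 at 300 nM final during compound exposure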; also: potency is read from the fitted curve at half-maximal effect). Put shortly: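 Plated HEK293H PPARd-bla cells rested 5 h at 37 C and 5% CO2. Compound, then agonist L165041 at 300 nM final, was added; 17 h at 37 C followed. Substrate loading, 2 h room temperature, fluorescence measured.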

Assay [3] in a line: qHTS assay to identify small molecule agonists of the farnesoid-X-receptor (FXR) signaling pathway - cell viability counter screen (AID 743218). Also: nearly all actives have a fitted effect of over 45% in size. Also: potency is read from the fitted curve at half-maximal effect. In short, it runs like this: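 Viability of FXR-bla HEK 293T cells is measured by ATP-based CellTiter-Glo luminescence following 16 h compound treatment at 37 C and a prior 2 h room-temperature beta-lactamase substrate step.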
The nature of assay [4]: qHTS assay to identify small molecule agonists of the vitamin D receptor (VDR) signaling pathway - cell viability counter screen (AID 743224). Also: nearly all actives have a fitted effect of over 50% in size. Also: potency is read from the fitted curve at half-maximal effect. In short, it runs like this: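 Compounds were pin-transferred onto VDR-bla cells plated 4 h earlier; following 16 h incubation at 37C, cell viability was quantified by CellTiter-Glo luminescence after 30 min at room temperature.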

A short description of assay [5]: qHTS assay to identify small molecule antagonists of the vitamin D receptor (VDR) signaling pathway - cell viability counter screen (AID 743225). Also: nearly all actives have a fitted effect of over 50% in size. Also: potency is read from the fitted curve at half-maximal effect. Put shortly: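 Same-well multiplex: following 16 h treatment of HEK 293T cells carrying a UAS-driven beta-lactamase reporter with compound and agonist (3 nM final), and a 2 h FRET substrate step, CellTiter-Glo was added and luminescence read after 30 min.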

The nature of assay [6]: qHTS assay to identify small molecule agonists of the NFkB signaling pathway - cell viability counter screen (AID 1159515; calls by dose curve; also: nearly all actives have a fitted effect of over 55% in size; also: potency is read from the fitted curve at half-maximal effect). In short, it runs like this:
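Parallel cytotoxicity counter screen in ME-180 cells carrying an NFkB-response-element beta-lactamase reporter, 2,000 cells/well. Compound exposure lasted 5 hr at 37 C, 5% CO2. Cell viability was quantified by CellTiter-Glo luminescence.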

Assay [7] can be described thus: qHTS assay to identify small molecule agonists of the endoplasmic reticulum stress response signaling pathway - cell viability counter screen (AID 1159517; calls by dose curve; also: nearly all actives have a fitted effect of over 50% in size; also: potency is read from the fitted curve at half-maximal effect). Put shortly:
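Cytotoxicity of test compounds toward ESRE-bla HeLa cells was assessed after 5 hr exposure. The luminescent CellTiter-Glo signal was measured 30 min after reagent addition.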

The nature of assay [8]: qHTS assay to identify small molecule antagonists of the retinoid-related orphan receptor gamma (ROR-gamma) signaling pathway - cell viability counter screen (AID 1159520). Also: nearly all actives have a fitted effect of over 50% in size. Also: potency is read from the fitted curve at half-maximal effect. Put shortly: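 Tet-on ROR gamma CHO cells (1,000/well) were plated 4 hr, given compounds in DMSO for 2 hr at 37 C, then induced with 1 uM final doxycycline for 16 hr. Viability was read as ATP by CellTiter-Glo luminescence after 30 min.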

Assay [9] deals with Nuclear receptor ROR-gamma (Homo sapiens) (UniProt P51449). Put plainly: qHTS assay to identify small molecule antagonists of the retinoid-related orphan receptor gamma (ROR-gamma) signaling pathway (AID 1159521; also: nearly all actives have a fitted effect of over 50% in size; also: potency is read from the fitted curve at half-maximal effect). Put shortly: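 Inducible-expression reporter assay: doxycycline (1 uM final) switched on RORγ in CHO cells bearing a ROR response element-luciferase construct, with test compounds present from 2 h beforehand. Decreased luminescence after 16 h defined antagonist activity.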

A short description of assay [10]: qHTS assay to identify small molecule agonists of the AP-1 signaling pathway - cell viability counter screen (AID 1159525; calls by dose curve; also: nearly all actives have a fitted effect of over 55% in size; also: potency is read from the fitted curve at half-maximal effect). Put shortly: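 Each titration point was normalised to DMSO and tetra n-octyl ammonium bromide controls. The read was Cell Titer Glo luminescence after 30 min at RT, following 5 h compound exposure of ME-180 AP-1-bla cells at 37 °C.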
Assay [11] addresses Retinoic acid receptor RXR-alpha (Homo sapiens) (UniProt P19793). Put plainly: qHTS assay to identify small molecule agonists of the RXR signaling pathway (AID 1159527; calls by dose curve; also: nearly all actives have a fitted effect of over 35% in size; also: potency is read from the fitted curve at half-maximal effect). In short, it runs like this: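 Compounds in DMSO were added to RXR-alpha-UAS-bla HEK 293T cells kept in 2% charcoal-stripped serum, and incubated 16 hr at 37 C with 5% CO2. Reporter signal came from a 2 hr B/G FRET substrate step.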

The nature of assay [12]: qHTS assay to identify small molecule antagonists of the peroxisome proliferator-activated receptor delta (PPARd) signaling pathway - cell viability counter screen (AID 743213). Also: nearly all actives have a fitted effect of over 50% in size. Also: potency is read from the fitted curve at half-maximal effect. Put shortly:
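Viability counter-screen, qHTS format: PPARd-bla HEK293H, L165041 300 nM final, 17 h compound exposure at 37 C, CellTiter-Glo luminescence after 30 min RT.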

Assay [13] in a line: qHTS assay to identify small molecule antagonists of the farnesoid-X-receptor (FXR) signaling pathway - cell viability counter screen (AID 743221; active = well fitted cell-killing curve with a large enough effect in the repeat runs, not every such curve was filed as active; also: nearly all actives have a fitted effect of over 50% in size; also: potency is read from the fitted curve at half-maximal effect). In short, it runs like this:
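Cytotoxicity is taken from ATP luminescence (CellTiter-Glo, 30 min, room temperature) in FXR-bla HEK 293T cells previously incubated 16 h at 37 C with compound and chenodeoxycholic acid at 50 uM final.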

Assay [14] concerns the target Vitamin D3 receptor (Homo sapiens) (UniProt P11473). Nature of the assay: qHTS assay to identify small molecule agonists of the vitamin D receptor (VDR) signaling pathway (AID 743222; calls by dose curve). Put shortly:
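Fluorescence from cleaved LiveBLAzer B/G FRET substrate served as readout. VDR-bla cells had been treated 16 h at 37C with test compounds in DMSO, following a 4 h settling period, and substrate was loaded for 2 h at RT.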

A short description of assay [15]: qHTS assay to identify small molecule agonists of the AP-1 signaling pathway (AID 1159526; calls by dose curve).
Assay [16] concerns the target Peroxisome proliferator-activated receptor delta (Homo sapiens) (UniProt Q03181). Put plainly: qHTS assay to identify small molecule agonists of the peroxisome proliferator-activated receptor delta (PPARd) signaling pathway (AID 743212; calls by dose curve;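 also: HEK293H cells with PPARd UAS beta-lactamase reporter GeneBLAzer system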). Put shortly:
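Beta-lactamase reporter read by fluorescence (LiveBLAzer B/G FRET, 2 h, room temperature). Test agents, in DMSO, incubated at 37 C with PPARd-bla HEK293H cells.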

The target in assay [17] is Bile acid receptor (Homo sapiens) (UniProt Q96RI1). Put plainly: qHTS assay to identify small molecule agonists of the farnesoid-X-receptor (FXR) signaling pathway (AID 743220; active = well fitted activation curve with a large enough effect in the signal ratio in the repeat runs, not every such curve was filed as active; the % refers to the signal ratio). Put shortly: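 FXR-UAS-bla HEK 293T cells carrying a UAS-driven beta-lactamase reporter were plated for 5 h at 37C/5% CO2, then exposed to DMSO-dissolved Tox21 10K compounds for 16 h at 37C. A LiveBLAzer B/G FRET substrate was loaded for 2 h at room temperature before fluorescence reading.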
Bile acid receptor (Homo sapiens), sequence (Q96RI1 whole entry, looked up): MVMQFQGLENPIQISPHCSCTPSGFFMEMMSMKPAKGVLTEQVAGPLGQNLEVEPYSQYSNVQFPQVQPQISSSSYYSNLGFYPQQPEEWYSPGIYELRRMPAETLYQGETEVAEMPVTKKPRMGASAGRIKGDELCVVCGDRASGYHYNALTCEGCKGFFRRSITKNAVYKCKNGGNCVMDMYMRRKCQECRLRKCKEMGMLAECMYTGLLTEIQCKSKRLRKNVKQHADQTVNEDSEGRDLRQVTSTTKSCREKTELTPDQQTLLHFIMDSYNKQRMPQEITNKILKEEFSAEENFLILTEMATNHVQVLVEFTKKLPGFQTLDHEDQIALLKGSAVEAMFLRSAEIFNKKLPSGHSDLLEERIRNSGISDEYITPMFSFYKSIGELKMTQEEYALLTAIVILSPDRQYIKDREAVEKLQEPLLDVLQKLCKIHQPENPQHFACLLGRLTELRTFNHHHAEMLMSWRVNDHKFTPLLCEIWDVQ

In assay [18] the target is Vitamin D3 receptor (Homo sapiens) (UniProt P11473). Put plainly: qHTS assay to identify small molecule antagonists of the vitamin D receptor (VDR) signaling pathway (AID 743223; active = well fitted inhibition curve with a large enough effect in the signal ratio in the repeat runs, not every such curve was filed as active; the % refers to the signal ratio). In short, it runs like this: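 Quantitative HTS in VDR-bla reporter cells stimulated with 1alpha,25-dihydroxyvitamin D3, 3 nM final. Compound exposure 16 h, 37C, 5% CO2. Read-out: beta-lactamase FRET substrate fluorescence, 2 h RT.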
Vitamin D3 receptor (Homo sapiens), sequence (P11473 whole entry, looked up): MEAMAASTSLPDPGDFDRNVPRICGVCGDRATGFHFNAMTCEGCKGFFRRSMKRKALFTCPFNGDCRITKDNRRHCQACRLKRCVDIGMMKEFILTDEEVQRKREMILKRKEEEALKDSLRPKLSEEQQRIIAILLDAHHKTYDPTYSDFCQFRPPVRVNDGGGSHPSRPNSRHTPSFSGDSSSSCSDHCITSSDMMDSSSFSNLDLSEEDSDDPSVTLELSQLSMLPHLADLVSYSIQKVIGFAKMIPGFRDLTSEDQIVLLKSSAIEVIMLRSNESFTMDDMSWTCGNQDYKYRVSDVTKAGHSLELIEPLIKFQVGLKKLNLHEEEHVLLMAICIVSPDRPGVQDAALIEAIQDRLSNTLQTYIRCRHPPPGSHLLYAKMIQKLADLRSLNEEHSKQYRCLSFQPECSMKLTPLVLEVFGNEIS

Inconclusive results are not listed. The source made the active and inactive calls. Unless noted, calls follow the shape of the dose curve; as a rule, active = well fitted curve in the direction sought with a large enough effect in the repeat runs; inconclusive = weak or mixed curves; inactive = no such curve, though single readings can be large; an effect the other way counts as inactive or inconclusive.

Peroxisome proliferator-activated receptor delta (Homo sapiens), sequence (Q03181 whole entry, looked up): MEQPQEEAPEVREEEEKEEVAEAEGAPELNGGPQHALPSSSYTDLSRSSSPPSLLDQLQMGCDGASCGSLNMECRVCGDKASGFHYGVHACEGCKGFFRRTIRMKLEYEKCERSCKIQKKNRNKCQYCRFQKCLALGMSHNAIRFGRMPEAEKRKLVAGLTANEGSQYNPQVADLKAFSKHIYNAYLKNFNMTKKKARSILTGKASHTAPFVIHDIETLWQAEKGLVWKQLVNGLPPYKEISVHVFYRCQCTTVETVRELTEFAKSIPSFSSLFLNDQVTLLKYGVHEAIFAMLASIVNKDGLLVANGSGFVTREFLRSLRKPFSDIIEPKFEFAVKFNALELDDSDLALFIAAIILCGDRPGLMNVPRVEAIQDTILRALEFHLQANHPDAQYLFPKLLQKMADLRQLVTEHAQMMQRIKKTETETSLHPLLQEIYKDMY
Retinoic acid receptor RXR-alpha (Homo sapiens), sequence (P19793 whole entry, looked up): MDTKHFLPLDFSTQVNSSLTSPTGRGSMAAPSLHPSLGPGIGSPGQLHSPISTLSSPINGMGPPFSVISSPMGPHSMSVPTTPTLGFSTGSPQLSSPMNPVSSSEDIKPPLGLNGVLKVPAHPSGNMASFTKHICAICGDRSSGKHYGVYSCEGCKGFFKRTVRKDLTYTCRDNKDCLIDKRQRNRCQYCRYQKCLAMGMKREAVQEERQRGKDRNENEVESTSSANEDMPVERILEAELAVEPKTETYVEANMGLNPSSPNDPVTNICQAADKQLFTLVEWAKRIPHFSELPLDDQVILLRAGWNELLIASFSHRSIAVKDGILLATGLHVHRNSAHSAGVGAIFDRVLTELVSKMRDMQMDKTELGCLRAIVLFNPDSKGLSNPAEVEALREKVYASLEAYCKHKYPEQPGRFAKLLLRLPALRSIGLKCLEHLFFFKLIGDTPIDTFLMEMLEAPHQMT

As for `CCC[CH2][Sn]([CH2]CCC)([CH2]CCC)[CH2]CCC`, the Potency in [1] is 43.6 µM (active); in [2], 15.5 µM (active); in assay [3] it was 49 µM (active); in [4], 38.9 µM (active); in assay [5], 49 µM (active); in assay [6], 30.9 µM (active). Further, the Potency in assay [7] was 21.9 µM (active); in [8] it was 10.9 µM (active); in assay [9] it was 6.11 µM (active); in assay [10], 21.9 µM (active); in assay [11], 0.0871 µM (active).
On to `N#CC(C#N)=NNc1cccc(Cl)c1`, for which the Potency in assay [1] was 8.71 µM (active); in [12], 8.71 µM (active); in [3], 5.49 µM (active); in assay [13], 6.92 µM (active); in assay [4] it was 6.92 µM (active); in assay [5], 8.71 µM (active). The Potency in assay [8] was 2.73 µM (active); in assay [9], 0.486 µM (active). Besides, the Potency result in assay [6], in assay [7] and in assay [10] was “inactive” in each case.
As to `CC[C@H](C)[C@H]1O[C@]2(C=C[C@@H]1C)C[C@@H]1C[C@@H](C/C=C(\C)[C@@H](O[C@H]3C[C@H](OC)[C@@H](O[C@H]4C[C@H](OC)[C@@H](NC)[C@H](C)O4)[C@H](C)O3)[C@@H](C)/C=C/C=C3\CO[C@@H]4[C@H](O)C(C)=C[C@@H](C(=O)O1)[C@]34O)O2`, the Potency is 3.09 µM (active) in assay [1]; 3.89 µM (active) in assay [12]; 3.09 µM (active) in [4]; 4.36 µM (active) in [5]; 34.7 µM (active) in [6]; 19.5 µM (active) in assay [7]. Also, the Potency is 13.7 µM (active) in [8] and 3.86 µM (active) in [9].
In the case of `COP(=O)(OC)Oc1ccc([N+](=O)[O-])cc1`, the Potency result in [1], in assay [12], in assay [3], in [13], in [14] and in assay [4] was “inactive” throughout. In addition, the Potency entry in [6], in assay [7], in assay [8], in assay [9], in assay [10] and in assay [15] was “inactive” throughout.
As for `BrCC(Br)(Br)Br`, the Potency entry in assay [16], in [12], in assay [2], in assay [3], in assay [17] and in assay [14] was “inactive” in each case. The Potency entry in [18], in assay [4], in assay [5], in [6], in assay [7] and in [9] was “inactive” in each case. The Potency entry in [15] and in assay [11] was “inactive” each time. Besides, the Potency in assay [8] was 50.3 µM (active).
Take `CCCCc1ccccc1`: the Potency entry in [1], in assay [16], in assay [12], in [2], in assay [3] and in [17] was “inactive” throughout. In addition, the Potency entry in assay [13], in assay [18], in assay [4], in assay [5], in [6] and in [7] was “inactive” throughout. The Potency result in assay [8], in assay [9] and in assay [10] was “inactive” throughout.
